KCNQ2 block: inhibitors of rat KCNQ2 potassium channel | CHO-K1 KCNQ2, FluxOR thallium flux, 20 min; hits give low values | B-score at 10 µM | 310,000 tested, 1.1% active;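 active = fluorescence ratio B-score at most minus 3 library SDs, with starting brightness B-score within 2 library SDs, cut at about -5.5 in these data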
Target sequence (O88943 whole entry, looked up): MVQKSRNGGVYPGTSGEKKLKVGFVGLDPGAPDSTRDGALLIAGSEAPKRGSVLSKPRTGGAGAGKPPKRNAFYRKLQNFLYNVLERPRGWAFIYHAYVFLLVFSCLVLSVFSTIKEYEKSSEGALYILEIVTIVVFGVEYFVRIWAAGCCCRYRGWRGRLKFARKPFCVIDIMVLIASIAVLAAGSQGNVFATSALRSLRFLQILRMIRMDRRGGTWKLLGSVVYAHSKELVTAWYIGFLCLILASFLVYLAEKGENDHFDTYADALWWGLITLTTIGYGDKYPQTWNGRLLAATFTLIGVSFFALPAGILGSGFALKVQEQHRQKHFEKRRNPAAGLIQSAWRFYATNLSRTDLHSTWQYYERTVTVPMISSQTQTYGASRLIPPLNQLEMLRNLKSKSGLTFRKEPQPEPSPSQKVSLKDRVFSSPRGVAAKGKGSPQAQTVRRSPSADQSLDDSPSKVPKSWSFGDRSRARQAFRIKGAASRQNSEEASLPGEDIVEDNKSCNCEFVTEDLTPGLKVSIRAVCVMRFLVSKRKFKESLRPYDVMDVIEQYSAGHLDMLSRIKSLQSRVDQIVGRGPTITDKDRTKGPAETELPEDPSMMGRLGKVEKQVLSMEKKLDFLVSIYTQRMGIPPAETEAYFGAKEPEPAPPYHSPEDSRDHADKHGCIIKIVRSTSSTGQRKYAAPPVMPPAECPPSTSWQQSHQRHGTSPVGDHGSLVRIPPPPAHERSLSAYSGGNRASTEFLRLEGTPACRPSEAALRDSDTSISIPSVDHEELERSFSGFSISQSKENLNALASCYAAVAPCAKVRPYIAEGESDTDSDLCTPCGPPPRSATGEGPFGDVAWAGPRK
KCNQ2 enhance: KCNQ2 (rat) channel potentiation; B-score at 10 µM; O88943; CHO-K1 KCNQ2, FluxOR thallium flux fluorescence; hits give high values; 310,000 tested, 0.54% active;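 active = fluorescence ratio B-score at least 3 SD of library B-scores, with initial fluorescence B-score within 3 of them, cut at about 5.3 in these data; same plate scores as AID 2156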;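 also: B-score of peak minus minimum over baseline fluorescence ratio after K+ and Tl+ stimulus; positive B-score means potentiation of KCNQ2 with more thallium influx and brighter signal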
Kir21 confirm: confirmation of mouse Kir2.1 potassium channel inhibitors. shares compounds with KCNQ2 enhance. Kir2.1-expressing cells, FluxOR thallium flux fluorescence; hits give low values. Tl flux remaining, % of negative control (hits give low values), % at 10 µM. 2,300 tested, 41% active. AID 2032;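 active = Primary-screen hit whose thallium flux fell at least 3 control SD below untreated wells in both duplicates, with normal baseline fluorescence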;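 also: 0% = blank wells without stimulus and 100% = stimulated no-compound controls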
HEK293 ctr: counter-screen for Kir2.1 inhibitors: effect in parental HEK293 cells; FluxOR thallium flux fluorescence; 0% = unstimulated blank wells; FluxOR signal as % of negative control (100 = no effect), % at 10 µM; 2,300 tested, 19% active; shares compounds with KCNQ2 enhance;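 active = dye signal at least 3 control SD above or below untreated wells in both duplicates, raw fluorescence within 3, either direction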;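 also: percent is based on the flux ratio of peak minus minimum fluorescence over baseline F0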
CHO-K1 Tl ctr: counter-screen for KCNQ2 potentiators: effect in parental CHO-K1 cells; shares compounds with KCNQ2 enhance; FluxOR thallium flux fluorescence; zero = vehicle mean+3SD, 100% = vehicle-minus-blank window; AID 2282; 1,200 tested, 43% active; activity increase over 3SD of controls, % at 10 µM;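 active = signal rise of at least 3 SD above the untreated control mean, in both duplicate wells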;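 also: counter screen of KCNQ2 potentiator hits so any rise reflects channel-independent effects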
KCNQ1 pot spec: human KCNQ1 counter-target activity of KCNQ2 potentiators | shares compounds with KCNQ2 enhance | CHO KCNQ1 stable, FluxOR thallium flux fluorescence; beyond 3SD, as % of vehicle-control signal | activation over 3SD threshold, % at 10 µM | 1,200 tested, 28% active | AID 2283;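 active = fluorescence ratio rise of at least 3 SD of vehicle wells above their mean, in both replicate wells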;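 also: 0% = vehicle mean plus 3 SD and 100% = vehicle minus unstimulated blank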
KCNQ2 pot conf: rat KCNQ2 channel potentiator confirmation. shares compounds with KCNQ2 enhance. CHO-KCNQ2 cells, FluxOR thallium flux fluorescence. potentiation, less the hit threshold, % at 10 µM. 1,200 tested, 68% active;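 active = fluorescence ratio rising 3 SD or more over the vehicle control mean in both replicates, plus primary screen hit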;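 also: peak minus minimum thallium fluorescence divided by baseline after K/Tl stimulus; 0% = vehicle mean plus 3 SD and 100% = vehicle minus unstimulated blank difference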
Kir21 spec: mouse Kir2.1 off-target activity of KCNQ2 potentiators | shares compounds with KCNQ2 enhance | HEK293 Kir2.1, FluxOR thallium flux fluorescence | activity over 3SD threshold, % at 10 µM | 1,200 tested, 2% active | AID 2345;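 active = fluorescence ratio rise of at least 3 SD above the vehicle-control mean, seen in both replicates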;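 also: 0% = vehicle mean plus 3 SD and 100% = vehicle minus no-stimulus blank window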
KCNQ2 W236L MoA: KCNQ2 potentiators acting on retigabine-insensitive rat KCNQ2 W236L mutant. shares compounds with KCNQ2 enhance. current increase over 3SD of negative controls (%), hits give high values, % at 25 µM. CHO KCNQ2-W236L, automated patch clamp current. 940 tested, 10% active;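 active = current increase at least 3 SD of the untreated controls above them in both duplicate recordings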
* marks the source's active call; other numbers are inactive results; i = inactive; / = not tested or not shown. An excerpt weighted towards active compounds, which were near 1.6% of everything screened.

SMILES	KCNQ2 block	KCNQ2 enhance	Kir21 confirm	HEK293 ctr	others
Nc1nc(NCCOCCO)nc(NCC2CCCO2)c1[N+](=O)[O-] (stereo not drawn)	i	1.8	/	/
Cc1ccc(/C=N/Nc2nc(C(C)(C)C)cs2)o1	i	6.9*	i	70%*	CHO-K1 Tl ctr=-8;KCNQ1 pot spec=-27;KCNQ2 pot conf=-3;Kir21 spec=-33;KCNQ2 W236L MoA=i
O=C(O)c1ccc(N=C2NC(=O)C(CO)(CO)S2)cc1	i	0.42	/	/
COc1ccc(S(=O)(=O)N2CCN(c3ccc(C)cc3C)CC2)cc1OC	i	/	/	/
O=c1[nH]c(C2CCCN(S(=O)(=O)c3ccccc3)C2)nc2c1nnn2Cc1ccc(OC(F)(F)F)cc1 (stereo not drawn)	i	0.06	/	/
CCn1ncc([N+](=O)[O-])c1C(=O)Nc1c(C)cccc1C	i	14*	i	i	CHO-K1 Tl ctr=-18;KCNQ1 pot spec=0;KCNQ2 pot conf=-11;Kir21 spec=-29
Cc1ccc(C2CC2C(=O)NNC(=S)Nc2cccc(Cl)c2)cc1 (stereo not drawn)	i	18*	i	i	CHO-K1 Tl ctr=-2;KCNQ1 pot spec=-5;KCNQ2 pot conf=84*;Kir21 spec=-36;KCNQ2 W236L MoA=i
CCN1/C(=C/c2ccc3cc(C)ccc3[n+]2CC)Sc2ccccc21	i	/	/	/
Cc1cccc2c1-c1sc(C(=O)N3CCCCC3)cc1CO2	i	/	/	/
Cc1cc(OCC(=O)Nc2ccccc2C(N)=O)c2c(C)cc(=O)oc2c1	i	/	/	/
COC(=O)c1cc(=O)n(Cc2cccs2)c(=Nc2ccccc2)s1	i	/	/	/
CCc1ccc(NC(=O)C2CCCCC2C(=O)O)cc1 (stereo not drawn)	i	0.17	/	/
Cc1ccccc1CSCc1nc(N)nc(Nc2ccccc2C)n1	i	0.58	/	/
CCN(CC)C(=O)C1(P(=O)(c2ccccc2)c2ccccc2)CCC1	i	/	/	/
O=C(CCNC(=O)Cn1ccc2ccccc2c1=O)NCC1CCCC1c1ccccc1 (stereo not drawn)	i	0.18	/	/
CC(C)(C)c1ccc(OCCNCc2ccccc2)cc1	i	/	/	/
COCC(C)NC(=S)Nc1ccccc1[N+](=O)[O-] (stereo not drawn)	i	/	/	/
COc1ccc(O)c(C(=O)c2cc(C(=O)NCCc3ccccc3)c(=O)n(CCc3ccccc3)c2)c1	i	/	/	/
CCc1cc2c(CN3CCN(Cc4ccccc4)CC3)cc(=O)oc2cc1O	i	0.07	74%*	i
O=C(COC(=O)C1(c2ccccc2F)CCCC1)NCc1cccs1	i	/	73%*	i
CCCCCN(C(=O)CCC(=O)OCc1ccc(C(C)C)cc1)c1c(N)n(CCCC)c(=O)[nH]c1=O	i	/	/	/
CCc1ccc2c(c1)C(c1ccc([N+](=O)[O-])cc1)=NNC(c1ccc(C)cc1)=N2	i	/	/	/
OC(CNCCC(c1ccccc1)c1ccccc1)COc1ccccc1 (stereo not drawn)	i	/	36%*	i
CCCN(CCC)Cc1c(C(=O)N/N=C/CCc2ccccc2)nnn1-c1nonc1N	i	/	/	/
OCCN1CCN(CCCN2c3ccccc3Sc3ccc(C(F)(F)F)cc32)CC1	i	/	30%*	i
SMILES	KCNQ2 block	KCNQ2 enhance	Kir21 confirm	HEK293 ctr	others
O=C(Nc1nc(-c2ccccc2)c(-c2ccccc2)o1)c1ccc(F)cc1	i	4.2	i	150%*
O=C(Cn1ncc2c3ccccc3n(Cc3ccccc3F)c2c1=O)NCC1CCCO1 (stereo not drawn)	i	6*	i	i	CHO-K1 Tl ctr=22*;KCNQ1 pot spec=-17;KCNQ2 pot conf=-4;Kir21 spec=-29;KCNQ2 W236L MoA=i
CN(C)c1ccc(N/C=C/C(=O)C(C)(C)C)cc1	i	/	/	/
CC1CCN(C(=O)CCC(=O)N2CC(C)Oc3ccccc32)CC1 (stereo not drawn)	i	/	/	/
O=C(CCCc1ccccc1)Nc1nccs1	i	/	/	/
CC1CCCCN1CC(O)COCc1ccccc1 (stereo not drawn)	i	/	/	/
O=C(/C=C/c1cccc(F)c1)N(c1ccccn1)C1CCCCC1	i	/	/	/
Cc1noc(C)c1S(=O)(=O)Nc1ccc(C(C)C)cc1	i	/	/	/
COc1ccc(NC(=O)NC2CCCc3ccccc32)cc1 (stereo not drawn)	i	/	/	/
CCN(CC)Cc1cc2[nH]c3c4ccc(Cl)cc4ncc3c2cc1OC	i	3	/	/
Cc1c(CCOC(=O)c2cc([N+](=O)[O-])cc([N+](=O)[O-])c2)sc[n+]1CC(=O)c1ccccc1	i	0.27	/	/
CC(NC(=O)C1CCC1)c1ccc(Br)cc1 (stereo not drawn)	i	0.98	/	/
O=C(Nc1ccc(F)cc1)c1sccc1SCc1cccc(C(F)(F)F)c1	i	/	/	/
CCc1ccc(OCCCCN(C)Cc2ccccc2)cc1	i	/	26%*	i
CCN(CC)CCn1c(=N)n(CC(O)COc2cccc(C)c2)c2ccccc21 (stereo not drawn)	i	/	56%*	i
Cc1cnc(CNC(=O)C2CCC(=O)N(Cc3ccc(Cl)cc3)C2)[nH]1 (stereo not drawn)	i	0.43	/	/
CC[n+]1c(/C=C/N(C)c2ccccc2)n(-c2ccccc2)c2ccc(-c3nc4ccccc4s3)cc21	-16*	-16	i	i
COc1ccccc1N(C1=NCCCS1)S(=O)(=O)c1ccc(C(C)(C)C)cc1	i	0.3	/	/
Cc1ccccc1Cn1c(=N)n(CC(O)c2ccco2)c2ccccc21 (stereo not drawn)	i	/	64%*	i
Cc1cc2nc3ccc(N(C)C)cc3nc2cc1N	i	/	/	/
Cc1occc1C(=O)Nc1ccc2ccccc2c1	i	13*	i	i	CHO-K1 Tl ctr=105*;KCNQ1 pot spec=-17;KCNQ2 pot conf=60*;Kir21 spec=-30;KCNQ2 W236L MoA=i
C=CCc1cc(Cl)ccc1OCCOCCNC(C)CC (stereo not drawn)	i	0.16	i	i
C#CCNC(=O)C1=C[C@@H](C2CC2)C[C@@H](OCc2ccc(CO)cc2)O1	i	0.66	51%*	i
c1ccc(COn2nnc3ccccc32)c(COn2nnc3ccccc32)c1	i	/	72%*	i
O=C(CCNC(=O)C1CCN(S(=O)(=O)c2ccc(F)cc2)CC1)NCc1cccc(Cl)c1	i	0.04	/	/
O=[N+]([O-])c1cccc(-c2csc(Nc3ccccc3)n2)c1	i	0.15	i	i

Compound activity deposited in PubChem by Johns Hopkins Ion Channel Center.
